Screening data from PubChem.
KDM4E inh – qHTS Assay for Inhibitors of Human Jumonji Domain Containing 2E (JMJD2E); 230,000 tested, 1.6% active; Lysine-specific demethylase 4E (Homo sapiens), B2RXH2; JMJD2E catalytic domain, FDH-coupled NADH fluorescence (FDH is formaldehyde dehydrogenase); AID 2147, 2009; Potency, µM (doses to about 57.1 µM), for the others: at the top dose activity change, negative = inhibition, actives largely listed as inhibitors;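 further: 0% = wells with enzyme and -100% = buffer wells without enzyme; nearly all actives have a fitted effect of over 50% in size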
HPGD block – qHTS Assay for Inhibitors of HPGD (15-Hydroxyprostaglandin Dehydrogenase). Potency, µM, without a hit: top-dose activity change, negative = inhibition, actives largely listed as inhibitors. 15-hydroxyprostaglandin dehydrogenase [NAD(+)] (Homo sapiens), P15428. 150,000 tested, 4.3% active. purified HPGD, NADH fluorescence kinetic, PGE2 substrate
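NADH formation kinetics: reaction with 30 uM PGE2 and 1 mM NAD+ (final), 20 nM enzyme, Tris-HCl pH 8 with Tween 20, after 15 min compound preincubation at room temperature. Fluorescence change, last versus first of five reads.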
ALDH1A1 inh – qHTS Assay for Inhibitors of Aldehyde Dehydrogenase 1 (ALDH1A1); Aldehyde dehydrogenase 1A1 (Homo sapiens), P00352; Purified ALDH1A1, NADH fluorescence, propionaldehyde substrate; Potency, µM (series often up to 75.3 µM), without a hit: top-dose activity, negative = inhibition, most hits filed as inhibitors; 220,000 tested, 7.3% active; AID 1030, 2008;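 further: plate controls were no enzyme wells and a reference inhibitor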
Target sequence (P00352 whole entry, looked up): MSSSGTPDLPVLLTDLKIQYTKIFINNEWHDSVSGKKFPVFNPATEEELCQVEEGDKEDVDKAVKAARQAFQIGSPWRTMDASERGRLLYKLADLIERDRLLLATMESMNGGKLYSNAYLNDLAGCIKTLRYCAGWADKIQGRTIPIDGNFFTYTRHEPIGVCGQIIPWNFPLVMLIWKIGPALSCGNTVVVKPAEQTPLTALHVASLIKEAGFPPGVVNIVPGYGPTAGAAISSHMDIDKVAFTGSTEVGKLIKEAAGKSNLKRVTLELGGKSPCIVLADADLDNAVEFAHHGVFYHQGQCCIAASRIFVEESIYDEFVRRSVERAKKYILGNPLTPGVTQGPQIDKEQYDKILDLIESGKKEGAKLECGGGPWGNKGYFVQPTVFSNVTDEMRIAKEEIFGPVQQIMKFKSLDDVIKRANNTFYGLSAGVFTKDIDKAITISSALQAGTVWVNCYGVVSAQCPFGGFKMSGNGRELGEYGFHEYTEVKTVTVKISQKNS
Tau fibril ThT – qHTS for Inhibitors of Tau Fibril Formation, Thioflavin T Binding | recombinant tau K18 P301L, heparin-induced fibrillization, ThT fluorescence | Potency, µM (titrated, usually from 57.4 µM), without a hit: at the top dose activity, negative = inhibition, actives largely listed as inhibitors | 270,000 tested, 2.1% active | AID 1460, 2008; active means well fitted curve in the direction sought with a large enough effect; inconclusive means small, poorly fitted or top-dose-only effect, or another doubt; inactive means no such curve, though single readings can be large; an effect the other way counts as inactive or inconclusive; further: nearly all actives have a fitted effect of over 55% in size
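K18 P301L tau (15 uM + 0.24 uM Alexa 594-tagged), heparin 20 uM, NaOAc pH 7, 6 h 37 C; ThT 30 uM, 1 h RT, ex 450/em 510 nm.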
Tau fluor cs – Counterscreen qHTS for Inhibitors of Tau Fibril Formation, Fluorescence Polarization; tau K18 P301L Alexa594 fluorescence, heparin fibrillization; Potency, µM (doses to about 57.7 µM), for the others: at the top dose activity change, negative = decrease; 280,000 tested, 0.93% active; AID 1463, 2008; active means well fitted curve in the direction sought with a large enough effect; inconclusive means small, poorly fitted or top-dose-only effect, or another doubt; inactive means no such curve, though single readings can be large; an effect the other way counts as inactive or inconclusive; further: nearly all actives have a fitted effect of over 55% in size
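Human K18 P301L tau (15 uM unlabeled plus 0.24 uM Alexa 594-labeled, final) in 100 mM sodium acetate pH 7 was mixed with compound and 20 uM heparin and incubated 6 hr at 37 C.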
Tau FP inhib – qHTS for Inhibitors of Tau Fibril Formation, Fluorescence Polarization. Microtubule-associated protein tau (Homo sapiens), P10636. K18 P301L tau heparin fibrillization, Alexa594 FP, 6 h. Potency, µM (top dose mostly 57.7 µM), for inactives: at the top dose activity, negative = inhibition, actives largely listed as inhibitors. 280,000 tested, 0.39% active; active means well fitted curve in the direction sought with a large enough effect; inconclusive means small, poorly fitted or top-dose-only effect, or another doubt; inactive means no such curve, though single readings can be large; an effect the other way counts as inactive or inconclusive; further: nearly all actives have a fitted effect of over 55% in size
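Heparin (20 uM) drove fibril formation of recombinant tau K18 P301L, 15 uM unlabeled with 0.24 uM Alexa 594 label, for 6 hr at 37 C in 100 mM sodium acetate pH 7. Fluorescence polarization (555/632 nm) read 1 hr after 30 uM ThT.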
* = called active by the depositor; ? = inconclusive; / = no result given; [ ] = another dose, or the depositor's remark. An excerpt weighted towards active compounds, which were near 9.9% of everything screened. Unless noted, the call rests on the fitted dose curve; in most records, active means well fitted inhibition curve with a large enough effect (not every such curve was filed as active); inconclusive means small, poorly fitted or top-dose-only effect, or another doubt; inactive means no such curve, though single readings can be large or run the other way. Unless noted, on the % scale 0 is the no-effect control and ±100 the full control effect; potency means the concentration at half of the fitted maximal effect.

SMILES	KDM4E inh	HPGD block	ALDH1A1 inh	Tau fibril ThT	Tau fluor cs	Tau FP inhib
COc1ccc(N/N=C(\C#N)C(=N)SCc2ccccc2)cc1	3%	/	?	14µM*	?	5%
CCC(/C=C1\Sc2ccc(OC)cc2N1CC)=C\c1sc2ccc(OC)cc2[n+]1CCCS(=O)(=O)[O-]	-1%	/	1.3µM*	3.5µM*	0.79µM*[fluorescent]	?
NNc1nc2ccc(F)cc2s1	?	-13%	?	25µM*	18µM*[quencher]	?
CC1=NN(Cc2ccccc2)C(=O)C1C(c1ccc(Cl)cc1)C(C#N)C#N (stereo not given)	-10%	28µM*	25µM*	?	-16%	6%
O=C(NNC(=S)Nc1ccc(F)cc1)c1ccccc1OC(F)F	10%	-14%	?	-13%	-4%	6%
O=[N+]([O-])c1ccc(-c2cnc(SCc3ccccc3Cl)[nH]2)cc1	-27%	?	?	14µM*	16µM*[quencher]	-4%
O=c1[nH]c2ccc(Cl)cc2c(O)c1Cc1ccccc1	-5%	/	?	?	?	-10%
N[C@@H](Cc1ccccc1)c1nnc2sc(SCc3ccccc3)nn12	-7%	28µM*	28µM*	-16%	0%	-2%
Cc1ccc2nc(CSc3nnc(NC(=O)COc4ccccc4F)s3)cc(=O)n2c1	/	/	/	-12%	2%	-8%
Cc1ccc(S(=O)(=O)N2CCCc3cc(NS(=O)(=O)c4ccc(C)c(C)c4)ccc32)cc1	/	/	/	2%	?	-10%
O=C(CCCCCn1c(=S)[nH]c2ccccc2c1=O)N1CCOCC1	2%	14µM*	4%	-8%	-11%	-3%
CCN(CC)CCNc1nc2c(c(=O)[nH]c(=O)n2C)n1CC(O)COc1ccc(Cl)cc1Cl (stereo not given)	-4%	-20%	-1%	5%	2%	-3%
Clc1ccc(OCCSc2nnnn2C2CCCCC2)cc1	5%	-12%	?	-21%	-15%	4%
COc1ccc(-c2noc(CCC(=O)NCCN(C)Cc3ccccc3)n2)cc1	3%	16µM*	7%	-1%	-4%	-2%
CCOc1ccc(-n2c(C)cc(/C=C3/C(=N)N4C(=NC3=O)SN=C4S(C)(=O)=O)c2C)cc1	?	/	18µM*	?	-22%	1%
COc1ccc2c(c1OC)C(=O)OC2CC(=O)c1ccc(O)cc1 (stereo not given)	-1%	25µM*	28µM*	-6%	-13%	1%
O=C(NCCN1CCCC1)c1ccc(Cn2c(=S)[nH]c3ccc(Br)cc3c2=O)cc1	0%	/	-10%	?	-30%	3%
CCCC(=O)c1ccc(-c2ccccc2)cc1	10%	7.1µM*	-3%	-16%	-2%	8%
CC(=O)c1cccc(NC(=S)NC(=O)C(C)C)c1	6%	-9%	7%	-2%	-6%	-5%
Cc1cc(N2CCCC2)nc2ccc(NC(=S)NCCCOC(C)C)cc12	?	/	-4%	-15%	-14%	9%
CCOc1ccccc1NC1=C(Cl)C(=O)N(Cc2ccccc2)C1=O	-6%	-15%	9%	?	-28%	1%
O=C(NCc1ccco1)c1ccc(COc2cccc3ccccc23)cc1	3%	?	5%	-14%	-27%	-12%
CC(=O)Nc1cccc(S(=O)(=O)N2CCCCCC2)c1	2%	-1%	2%	-3%	-9%	-2%
